CSC inhib – cancer stem cell viability inhibitors, primary screen, luminescence | actives 1.1% (n = 300,000) | cancer stem cell-like cells viability | inhibition, % at 7.5 µM; in the data active = inhibition above about 75%; tested in HMLE shEcad cells
Calb FLC – C. albicans growth inhibition with fluconazole, primary screen, CaCi-2 strain, Alamar Blue fluorescence; C. albicans CaCi-2 (fluconazole-resistant clinical isolate) + fluconazole, 48 h; growth inhibition, % (no concentration beside the values); actives 0.57% (n = 300,000); AID 1979, 2009;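 active = growth inhibition above about 58% in most replicates, limit read from the data, passing the limit was not always enough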;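 note: all wells also contain fluconazole at 8 µg/ml as a sub-toxic cotreatment; 0% = median of DMSO wells and 100% = median of geldanamycin control wells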
Mdm2 MdmX PPI – inhibitors of human Mdm2-MdmX association, primary screen, cell-based, luminescence, split luciferase, SaOS-2, uHTS | AID 485346, 2010 | SaOS-2 split-luciferase Mdm2/MdmX complementation | actives 3% (n = 330,000) | inhibition, % at 8 µM | Protein Mdm4 (Homo sapiens) + E3 ubiquitin-protein ligase Mdm2 (Homo sapiens), …;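 active = inhibition of at least 50% at 8 µM in the primary screen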
PP1 counter – PP1-alpha phosphatase inhibitors, primary screen, counter-screen for PP5 inhibitor project, biochemical, fluorescence, OMFP substrate, single point | Serine/threonine-protein phosphatase PP1-alpha catalytic subunit (Homo sapiens), P62136 | purified PP1alpha | inhibition, % at 6.7 µM | actives 0.9% (n = 320,000);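 active = inhibition above the mean inhibition of all tested compounds plus 3 SD, computed separately for each screening campaign, cut at about 15% in these data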
Target sequence (P62136 whole entry, looked up): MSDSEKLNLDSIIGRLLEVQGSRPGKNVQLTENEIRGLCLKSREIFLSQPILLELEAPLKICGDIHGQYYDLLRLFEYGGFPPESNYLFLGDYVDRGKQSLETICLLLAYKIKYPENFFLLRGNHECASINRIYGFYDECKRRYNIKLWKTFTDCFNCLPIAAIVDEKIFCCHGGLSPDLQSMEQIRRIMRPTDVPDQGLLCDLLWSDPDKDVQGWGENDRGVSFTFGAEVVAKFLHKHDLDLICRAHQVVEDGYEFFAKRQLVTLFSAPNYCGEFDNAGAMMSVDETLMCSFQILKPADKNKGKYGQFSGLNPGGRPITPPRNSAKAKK
PP5 primary – PP5 phosphatase inhibitors, primary screen, biochemical, fluorescence | purified PP5c, OMFP substrate fluorescence | Serine/threonine-protein phosphatase 5 (Homo sapiens), P53041 | inhibition, % at 6.7 µM | actives 0.18% (n = 320,000);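 active = inhibition above the campaign's mean inhibition across all tested compounds plus 3 SD, cut at about 9.5% in these data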;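 note: 0% = DMSO only and 100% = 100 µM cantharidin control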
Beta cell apopt – inhibitors of cytokine-induced beta cell apoptosis, primary screen, luminescence | INS-1E cytokine-induced death, ATP luminescence, 48 h; percent of positive-control rescue, neutral wells zero | protection from apoptosis, % (test concentration not listed) | actives 0.8% (n = 300,000);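 active = Every replicate reaches about 75%, or at least half do and their mean reaches it too, limit read from the data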;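 note: 0% = cytokine-treated negative control wells and 100% = positive control rescue; higher means more ATP so stronger rescue from cytokine killing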
Mdm2 MdmX conf – Mdm2-MdmX complex disruptors, retested hits, confirmation, luminescence, single concentration; shares compounds with Mdm2 MdmX PPI; Mdm2-MdmX binding, luminescent assay; inhibition, % at 8 µM; actives 55% (n = 10,000); AID 489028, 2010; in the data active = inhibition above about 40%
Full FLuc ctr – full-length luciferase signal inhibition, confirmation, counter-screen for Mdm2/MdmX interaction inhibitor project, cell-based, single concentration, SaOS-2 | actives 77% (n = 6,200) | shares compounds with Mdm2 MdmX PPI | SaOS-2 full-length luciferase counterscreen, luminescence | inhibition, % at 8 µM;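 active = mean inhibition at 8 µM reaching about 37%, which flags the compound as non-specific, limit read from the data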;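 note: p53-null SaOS-2 cells with luciferase driven by a doxycycline-inducible promoter; compound on cells about two nights before reading with doxycycline added after day one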
Starred values were filed as active, the others as inactive. A selection: hits, their analogues and other compounds. The true share with any hit is near 4.9%.

What do the screens show for `Cc1ccc(NC(=O)c2cc3c(CO)cnc(C)c3oc2=Nc2cccc(C(N)=O)c2)cc1`?
CSC inhib: 4; Calb FLC: -3; Mdm2 MdmX PPI: 78*; PP1 counter: -5; PP5 primary: 0; Beta cell apopt: 3; Mdm2 MdmX conf: 64*; Full FLuc ctr: 48*

What do the screens show for `O=C(Nc1cccc(S(=O)(=O)NCc2ccco2)c1)c1cc(-c2ccccc2)nc2ccccc12`?
CSC inhib: 39; Calb FLC: -11; Mdm2 MdmX PPI: 52*; PP1 counter: 1; PP5 primary: 4; Beta cell apopt: -2; Mdm2 MdmX conf: 25

What do the screens show for `CCOc1ccc(OCCn2c(=S)[nH]c3c(N)ncnc32)cc1`?
CSC inhib: -62; Calb FLC: -5; Mdm2 MdmX PPI: 7; PP1 counter: -2; PP5 primary: 1; Beta cell apopt: -10

How did Cc1ccc(C2CC(c3cccs3)=NN2C(=O)CCl)cc1 (stereo not drawn) do in these assays?
CSC inhib: 29; Calb FLC: 3; Mdm2 MdmX PPI: 100*; PP1 counter: 0; PP5 primary: 4; Beta cell apopt: -10; Mdm2 MdmX conf: 96*; Full FLuc ctr: 53*

What do the screens show for `COc1ccccc1NS(=O)(=O)c1ccc(-c2cnc(C3CC3)o2)cc1`?
CSC inhib: 17; Calb FLC: 8; Mdm2 MdmX PPI: 70*; PP1 counter: 2; PP5 primary: 3; Beta cell apopt: 16; Mdm2 MdmX conf: 64*; Full FLuc ctr: 81*

Results for CCc1ccc(-c2nc(CN3CCC(C(=O)NCc4ccc(F)cc4)CC3)c(C)o2)cc1 ?
CSC inhib: 16; Calb FLC: -9; Mdm2 MdmX PPI: 58*; PP1 counter: 4; PP5 primary: 1; Beta cell apopt: 11; Mdm2 MdmX conf: 42*; Full FLuc ctr: 67*

How did CCN=c1scc(-c2ccc(F)cc2)n1/N=C/c1ccccn1 do in these assays?
CSC inhib: 3; Calb FLC: 3; Mdm2 MdmX PPI: -175; PP1 counter: -1; PP5 primary: 0; Beta cell apopt: 7

What do the screens show for `Cc1cc(=O)oc2cc(NC(=O)COc3cccc(C(F)(F)F)c3)ccc12`?
CSC inhib: 0; Mdm2 MdmX PPI: 69*; PP1 counter: -4; PP5 primary: 0; Beta cell apopt: -3; Mdm2 MdmX conf: 0

Results for Cc1cccc(OCC(=O)NC(=S)Nc2ccccc2N2CCOCC2)c1C ?
CSC inhib: 21; Calb FLC: 4; Mdm2 MdmX PPI: 73*; PP1 counter: -2; PP5 primary: 0; Beta cell apopt: 0; Mdm2 MdmX conf: 15

How did CC1=NN(c2ccc(Cl)cc2)C(=O)/C1=C\c1cccn1-c1ccc(S(N)(=O)=O)cc1 do in these assays?
CSC inhib: -1; Calb FLC: 14; Mdm2 MdmX PPI: -10; PP1 counter: 2; PP5 primary: 4; Beta cell apopt: -15

How did CC(=O)Nc1ccc(Nc2nnc(-c3ccc(C)c(S(=O)(=O)NCC4CCCO4)c3)c3ccccc23)cc1 (stereo not drawn) do in these assays?
CSC inhib: -14; Calb FLC: -5; Mdm2 MdmX PPI: 20; PP1 counter: 1; PP5 primary: 1; Beta cell apopt: 5

How did CCc1ccc(C(=O)Nc2nc3ccccc3[nH]2)cc1 do in these assays?
CSC inhib: 31; Calb FLC: -4; Mdm2 MdmX PPI: 56*; PP1 counter: -1; PP5 primary: 2; Beta cell apopt: 44; Mdm2 MdmX conf: 52*; Full FLuc ctr: 72*

What do the screens show for `Cc1cccc(Nc2nc(N)nc(CCl)n2)c1C`?
CSC inhib: -2; Calb FLC: -12; Mdm2 MdmX PPI: 100*; PP1 counter: -2; PP5 primary: -3; Beta cell apopt: 7; Mdm2 MdmX conf: 100*; Full FLuc ctr: 60*
